Assay results as given in paper PMC7862700, “An all-to-all approach to the identification of sequence-specific readers for epigenetic DNA modifications on cytosine”.

Key:
Experiment in all cases: DAPPL (digital affinity profiling via proximity ligation, sequencing); 10 mM Tris-HCl pH 7.5, 50 mM NaCl, 1 mM DTT, 4% glycerol, room temperature, 30 min; GST-TFs on glutathione beads, 16-mer random dsDNA library, 0.1% formaldehyde crosslink after washing; high values mean tight binding
[1] = target: T1, FLI1 (Homo sapiens, UniProt Q01543 1-452); conditions: protein: recombinant; tags: N-terminal GST; dsDNA, one strand shown
T1 sequence: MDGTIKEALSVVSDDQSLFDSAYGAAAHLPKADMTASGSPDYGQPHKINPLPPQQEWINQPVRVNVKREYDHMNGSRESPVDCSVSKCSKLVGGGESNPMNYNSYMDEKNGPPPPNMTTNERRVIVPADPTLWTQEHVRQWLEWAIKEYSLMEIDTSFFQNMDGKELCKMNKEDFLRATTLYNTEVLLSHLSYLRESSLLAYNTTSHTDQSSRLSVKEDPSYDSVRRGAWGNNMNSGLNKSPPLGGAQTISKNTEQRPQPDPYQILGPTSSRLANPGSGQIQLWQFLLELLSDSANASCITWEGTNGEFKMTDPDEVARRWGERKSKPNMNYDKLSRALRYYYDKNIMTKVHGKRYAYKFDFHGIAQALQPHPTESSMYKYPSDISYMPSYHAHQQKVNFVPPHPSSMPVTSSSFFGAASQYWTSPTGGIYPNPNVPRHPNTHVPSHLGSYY
Summary of the method: (§1)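 In yeast, human transcription factors were expressed with a GST fusion, then pulled down on glutathione beads and given DNA barcodes. Pooled with a tag-only sample, they were exposed to 200 nmole of a 16-mer random double-stranded DNA library (Tris/NaCl/DTT/glycerol buffer, room temperature, 30 min), washed, crosslinked with 0.1% formaldehyde, proximity-ligated using BsaI/T4 ligase for 1 h at 37 °C, PCR-amplified and read on an Illumina NextSeq500. Each hexamer's frequency of reads for a factor, divided by the matching frequency for the tag-only sample, gives the binding signal.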

[2] = target: T2, ELK1 (Homo sapiens, UniProt P19419 1-428); conditions: protein: recombinant; tags: N-terminal GST; dsDNA, one strand shown
T2 sequence: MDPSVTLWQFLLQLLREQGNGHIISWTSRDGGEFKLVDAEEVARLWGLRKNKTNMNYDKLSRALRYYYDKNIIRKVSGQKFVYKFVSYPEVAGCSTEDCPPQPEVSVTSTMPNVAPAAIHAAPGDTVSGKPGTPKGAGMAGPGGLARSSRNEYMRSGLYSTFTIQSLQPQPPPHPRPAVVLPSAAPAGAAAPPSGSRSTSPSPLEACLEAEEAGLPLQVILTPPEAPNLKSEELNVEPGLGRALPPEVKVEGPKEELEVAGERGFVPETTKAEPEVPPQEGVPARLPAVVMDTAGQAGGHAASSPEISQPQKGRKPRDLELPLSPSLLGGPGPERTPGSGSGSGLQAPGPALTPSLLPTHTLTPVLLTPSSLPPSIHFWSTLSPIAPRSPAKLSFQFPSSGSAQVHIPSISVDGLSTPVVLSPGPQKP
Summary of the method: as §1

[3] = target: T3, EHF (Homo sapiens, UniProt Q9NZC4 1-300); conditions: protein: recombinant; tags: N-terminal GST; dsDNA, one strand shown
T3 sequence: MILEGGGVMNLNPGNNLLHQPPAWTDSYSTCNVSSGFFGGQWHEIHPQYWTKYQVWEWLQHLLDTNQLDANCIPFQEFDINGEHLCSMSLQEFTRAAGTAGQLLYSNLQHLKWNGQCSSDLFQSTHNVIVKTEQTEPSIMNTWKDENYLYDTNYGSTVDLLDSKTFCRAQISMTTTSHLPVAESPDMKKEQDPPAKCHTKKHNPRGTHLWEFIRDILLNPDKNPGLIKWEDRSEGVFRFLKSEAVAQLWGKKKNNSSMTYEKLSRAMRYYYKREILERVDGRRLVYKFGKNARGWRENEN
Summary of the method: as §1

[4] = target: T4, ELK3 (Homo sapiens, UniProt P41970 1-407); conditions: protein: recombinant; tags: N-terminal GST; dsDNA, one strand shown
T4 sequence: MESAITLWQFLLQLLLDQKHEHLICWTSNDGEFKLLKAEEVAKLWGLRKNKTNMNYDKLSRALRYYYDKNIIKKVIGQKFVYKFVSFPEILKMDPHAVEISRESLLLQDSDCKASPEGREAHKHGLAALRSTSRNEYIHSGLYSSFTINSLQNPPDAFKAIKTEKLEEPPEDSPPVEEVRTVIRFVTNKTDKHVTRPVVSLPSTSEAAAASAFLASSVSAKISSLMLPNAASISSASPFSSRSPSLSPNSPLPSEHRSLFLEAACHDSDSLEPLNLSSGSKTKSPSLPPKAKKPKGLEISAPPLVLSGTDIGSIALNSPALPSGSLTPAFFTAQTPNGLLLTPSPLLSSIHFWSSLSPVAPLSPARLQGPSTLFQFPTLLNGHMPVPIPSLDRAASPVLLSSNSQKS
Summary of the method: as §1

[5] = target: T5, ELK4 (Homo sapiens, UniProt P28324-2 1-405); conditions: protein: recombinant; tags: N-terminal GST; dsDNA, one strand shown
T5 sequence: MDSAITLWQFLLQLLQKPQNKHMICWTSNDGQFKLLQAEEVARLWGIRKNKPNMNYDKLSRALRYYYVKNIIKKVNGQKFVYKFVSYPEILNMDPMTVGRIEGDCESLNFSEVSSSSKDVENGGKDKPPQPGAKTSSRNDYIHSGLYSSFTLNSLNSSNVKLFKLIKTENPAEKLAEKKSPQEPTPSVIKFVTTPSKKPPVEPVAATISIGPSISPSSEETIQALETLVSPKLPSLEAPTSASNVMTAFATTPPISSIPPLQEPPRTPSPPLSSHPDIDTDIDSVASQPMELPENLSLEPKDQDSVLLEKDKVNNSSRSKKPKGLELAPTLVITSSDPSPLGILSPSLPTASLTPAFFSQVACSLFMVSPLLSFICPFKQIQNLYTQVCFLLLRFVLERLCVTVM
Summary of the method: as §1

[6] = target: T6, ETS2 (Homo sapiens, UniProt P15036 1-469); conditions: protein: recombinant; tags: N-terminal GST; dsDNA, one strand shown
T6 sequence: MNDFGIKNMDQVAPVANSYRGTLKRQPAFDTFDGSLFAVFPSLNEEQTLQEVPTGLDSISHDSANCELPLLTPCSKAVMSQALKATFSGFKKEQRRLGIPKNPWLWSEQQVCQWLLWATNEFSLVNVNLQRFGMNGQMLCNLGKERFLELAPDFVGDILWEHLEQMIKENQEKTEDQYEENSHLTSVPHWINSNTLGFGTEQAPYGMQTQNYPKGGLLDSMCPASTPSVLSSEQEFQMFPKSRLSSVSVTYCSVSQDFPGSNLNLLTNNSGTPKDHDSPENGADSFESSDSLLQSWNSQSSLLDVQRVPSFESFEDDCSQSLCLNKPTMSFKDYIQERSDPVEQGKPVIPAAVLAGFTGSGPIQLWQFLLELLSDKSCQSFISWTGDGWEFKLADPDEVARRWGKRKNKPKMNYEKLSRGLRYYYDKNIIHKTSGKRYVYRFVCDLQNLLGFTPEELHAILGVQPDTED
Summary of the method: as §1

[7] = target: HSF1 (Homo sapiens, UniProt Q00613 1-529); conditions: protein: recombinant; tags: N-terminal GST; chain copies: 3; dsDNA, one strand shown
Chain of HSF1 (Q00613 whole entry): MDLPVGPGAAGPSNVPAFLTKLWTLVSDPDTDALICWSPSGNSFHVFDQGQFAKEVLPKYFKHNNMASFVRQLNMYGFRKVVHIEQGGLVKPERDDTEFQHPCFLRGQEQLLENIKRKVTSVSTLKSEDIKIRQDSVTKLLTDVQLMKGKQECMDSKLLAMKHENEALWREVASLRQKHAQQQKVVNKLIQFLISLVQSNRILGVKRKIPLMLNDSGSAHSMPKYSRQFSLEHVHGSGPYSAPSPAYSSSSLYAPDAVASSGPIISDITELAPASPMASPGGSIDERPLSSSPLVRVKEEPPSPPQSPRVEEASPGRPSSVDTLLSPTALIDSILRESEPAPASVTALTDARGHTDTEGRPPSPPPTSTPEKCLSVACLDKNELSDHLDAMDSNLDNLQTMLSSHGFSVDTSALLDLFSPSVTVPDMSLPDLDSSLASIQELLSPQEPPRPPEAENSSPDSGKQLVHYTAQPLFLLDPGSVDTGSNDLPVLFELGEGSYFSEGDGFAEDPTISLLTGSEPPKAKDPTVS
Summary of the method: as §1

Sequence	binding signal [1]	binding signal [2]	binding signal [3]	binding signal [4]	binding signal [5]	binding signal [6]	binding signal [7]
CATCAG	1 fold enrichment (6-mer frequency, TF over GST control)	1.04 fold enrichment (6-mer frequency, TF over GST control)	1.03 fold enrichment (6-mer frequency, TF over GST control)	1.06 fold enrichment (6-mer frequency, TF over GST control)	1.06 fold enrichment (6-mer frequency, TF over GST control)	1 fold enrichment (6-mer frequency, TF over GST control)	
CTAGAG							1.58 fold enrichment (6-mer frequency, TF over GST control)
